Laboratory results reported in PubChem BioAssay AID449739 (Vanderbilt High Throughput Screening Facility, 2010).
About 4,200 (4.2%) of roughly 100,000 compounds were called active.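 How the source made its calls: active means single-dose well whose peak fluorescence ratio is a statistical outlier from its plate by either plate-standardised score or position-corrected B-score; inactive means the rest.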 The entries come from a sample that favours actives as a whole.

Biological target: Voltage-dependent T-type calcium channel subunit alpha-1H (Homo sapiens) (UniProt O95180)
Test: Cav3.2 calcium influx blockers – cell-based, Fluo-4 calcium fluorescence, FDSS, MLSMR library, primary screen (AID 449739)
Conditions: Cav3.2-expressing cells, at 10 µM, stronger effect = lower value

Chain of Voltage-dependent T-type calcium channel subunit alpha-1H (Homo sapiens) (O95180 whole entry, looked up): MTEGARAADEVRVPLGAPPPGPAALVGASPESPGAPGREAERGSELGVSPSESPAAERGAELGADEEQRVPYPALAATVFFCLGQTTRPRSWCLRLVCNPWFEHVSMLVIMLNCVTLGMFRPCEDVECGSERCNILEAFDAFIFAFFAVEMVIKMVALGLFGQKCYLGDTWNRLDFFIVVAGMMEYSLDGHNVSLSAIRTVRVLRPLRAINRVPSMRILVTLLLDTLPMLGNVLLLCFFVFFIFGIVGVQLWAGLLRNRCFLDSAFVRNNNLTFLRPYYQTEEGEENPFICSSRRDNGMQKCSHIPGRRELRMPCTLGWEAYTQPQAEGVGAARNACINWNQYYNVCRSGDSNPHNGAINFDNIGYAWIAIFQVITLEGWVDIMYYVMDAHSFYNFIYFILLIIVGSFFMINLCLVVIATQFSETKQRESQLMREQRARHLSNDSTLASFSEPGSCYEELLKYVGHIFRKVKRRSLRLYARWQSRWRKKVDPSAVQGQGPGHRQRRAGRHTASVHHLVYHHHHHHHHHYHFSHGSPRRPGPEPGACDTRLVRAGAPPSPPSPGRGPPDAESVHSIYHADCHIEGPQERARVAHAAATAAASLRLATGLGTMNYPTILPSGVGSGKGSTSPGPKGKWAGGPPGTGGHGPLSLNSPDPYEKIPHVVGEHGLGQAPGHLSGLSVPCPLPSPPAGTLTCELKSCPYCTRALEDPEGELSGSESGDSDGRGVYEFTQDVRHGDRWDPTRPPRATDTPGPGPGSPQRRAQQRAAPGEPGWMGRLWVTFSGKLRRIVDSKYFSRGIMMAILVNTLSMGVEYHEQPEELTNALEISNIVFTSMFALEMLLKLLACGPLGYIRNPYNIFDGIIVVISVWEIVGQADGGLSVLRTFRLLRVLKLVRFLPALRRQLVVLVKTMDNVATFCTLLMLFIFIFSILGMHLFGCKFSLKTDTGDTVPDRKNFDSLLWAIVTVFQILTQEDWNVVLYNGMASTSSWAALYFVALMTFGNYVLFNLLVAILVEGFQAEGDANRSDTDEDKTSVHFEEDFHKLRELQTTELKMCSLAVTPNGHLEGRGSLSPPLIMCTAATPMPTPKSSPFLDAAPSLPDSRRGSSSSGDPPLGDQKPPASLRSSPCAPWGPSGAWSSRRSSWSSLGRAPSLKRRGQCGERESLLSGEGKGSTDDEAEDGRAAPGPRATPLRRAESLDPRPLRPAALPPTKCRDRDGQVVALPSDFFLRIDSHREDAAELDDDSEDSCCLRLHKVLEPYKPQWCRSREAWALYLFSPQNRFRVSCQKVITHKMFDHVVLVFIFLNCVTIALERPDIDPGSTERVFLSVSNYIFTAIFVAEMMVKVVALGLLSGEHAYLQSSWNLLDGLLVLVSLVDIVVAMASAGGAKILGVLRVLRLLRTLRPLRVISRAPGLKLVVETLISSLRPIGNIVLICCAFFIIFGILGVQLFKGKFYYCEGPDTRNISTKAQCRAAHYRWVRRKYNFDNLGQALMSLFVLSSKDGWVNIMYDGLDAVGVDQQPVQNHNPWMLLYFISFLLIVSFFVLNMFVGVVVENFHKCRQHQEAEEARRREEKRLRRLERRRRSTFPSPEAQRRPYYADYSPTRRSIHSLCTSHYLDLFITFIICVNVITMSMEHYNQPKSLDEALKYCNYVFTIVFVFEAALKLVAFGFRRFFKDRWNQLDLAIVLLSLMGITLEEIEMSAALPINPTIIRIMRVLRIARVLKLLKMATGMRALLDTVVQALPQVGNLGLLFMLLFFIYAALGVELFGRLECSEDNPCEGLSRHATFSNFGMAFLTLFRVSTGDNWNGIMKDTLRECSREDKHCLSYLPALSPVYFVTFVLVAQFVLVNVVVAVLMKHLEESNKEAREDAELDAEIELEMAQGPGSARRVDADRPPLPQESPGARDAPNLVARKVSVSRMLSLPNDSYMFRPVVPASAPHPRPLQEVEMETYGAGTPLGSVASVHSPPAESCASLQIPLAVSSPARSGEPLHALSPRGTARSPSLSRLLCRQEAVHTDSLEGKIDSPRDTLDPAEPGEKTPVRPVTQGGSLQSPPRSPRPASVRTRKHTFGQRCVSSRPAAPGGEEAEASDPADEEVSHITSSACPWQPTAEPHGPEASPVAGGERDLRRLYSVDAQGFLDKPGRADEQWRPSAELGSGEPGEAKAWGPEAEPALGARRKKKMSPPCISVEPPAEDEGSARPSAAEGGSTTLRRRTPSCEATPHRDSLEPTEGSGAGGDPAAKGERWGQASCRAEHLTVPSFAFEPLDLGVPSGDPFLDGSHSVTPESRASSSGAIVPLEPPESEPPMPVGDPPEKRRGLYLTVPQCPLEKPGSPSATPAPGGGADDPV

B-score, active:
COC(=O)C1=C(Nc2ccc(OC)cc2)C=C(C)C(C(=O)OC)C1c1ccc(C)cc1 (configuration not stated) -5.75
CCS(=O)(=O)n1nc(-c2ccccc2)nc1SCc1ccccc1 -3.19
CCCCCCn1c(CN2CCCC(C)C2)nc2c1c(=O)n(C)c(=O)n2C (configuration not stated) -3.75
COc1ccc(C(C(O)C(=O)c2c[nH]c3ccccc23)N2CCN(c3ccccc3)CC2)cc1 (configuration not stated) -6.38
CC(C)CC(=O)N/C(N)=N/c1nc2ccccc2s1 -4.05
c1ccc2c(CSCc3nc4ccccc4[nH]3)cccc2c1 -7.7
CS(=O)(=O)N(CC(=O)Nc1ccc(Cl)c(Cl)c1)C1CCCCC1 -4.14
CCOC(=O)c1cc2n(c1N)-c1ccccc1C2=O -9.74
CSc1nc(N(C)NC(=O)c2cccc(C)c2)c2ccccc2n1 -7.16
O=C(/C=C/c1ccccc1)N/C(=C/c1ccccc1)C(=O)Nc1ccccc1O -8.64
Cc1ccc(CN(N=Nc2nonc2N)c2nonc2N)c(C)c1 -6.83
COC(=O)C1=C(C)N(C)C(C)=C(C(=O)OC)C1c1cccc(Br)c1 -4.38
CCOC(=O)C1=C(CN2CCc3ccccc32)NC(=O)NC1c1ccc(Cl)cc1 (configuration not stated) -5.78
CCCCn1ccnc1C(=O)c1cccc(S(=O)(=O)N2c3ccccc3CC2C)c1 (configuration not stated) -5.72
O=C(Nc1ccn(Cc2ccccc2F)n1)c1ccc(COc2ccc(Cl)cc2Cl)o1 -5.79
COc1cccc(/C=N/NC(=O)c2cccc([N+](=O)[O-])c2)c1OS(=O)(=O)c1ccc(C)cc1 -6.01
O=C(NCCC1=CCCCC1)C1CCN(Cc2cnn(-c3ccccc3)c2-n2cccc2)CC1 -5.79
CCN(CC)S(=O)(=O)c1cc([N+](=O)[O-])ccc1NNC(=O)Nc1ccccc1 -4.53
CCN(CC)S(=O)(=O)c1ccc(N(C)Cc2ccc(C(F)(F)F)cc2)nc1 -5.7

B-score, inactive:
Cc1noc(C)c1C(=O)N(CC(=O)NC1CCCC1)Cc1ccccc1F 0.408
CCCCOC(=O)Cn1c(=N)n(CCN(CC)CC)c2ccccc21 0.824
CNC(=O)c1ccc2nc(NC(C)=O)sc2c1 1.09
CC1(C)Cc2ccccc2-c2nc(CN3CCOCC3)[nH]c(=O)c21 -0.167
O=C(Nc1ccccc1)OCc1cn(-c2ccc(Cl)cc2)nn1 -0.643
CC(NC(=O)c1cc(-c2ccccc2)on1)c1ccccc1 (configuration not stated) 0.962
CCN1CCN(C(=O)/C=C\C(=O)O)CC1 -0.00536
FC(F)(F)c1cc(C(F)(F)F)c2ccc(N3CCN(c4ccccc4)CC3)nc2n1 -0.29
Cc1ccc(S(=O)(=O)NCC(=O)N2CCN(c3ccccn3)CC2)cc1 0.189
CCOc1ccc(C(CCc2ccccc2)NC(=O)c2ccc(OC)c(OC)c2)cc1OCC (configuration not stated) -1.85
O=C(CN1CCN(CC(=O)Nc2ccc3c(c2)OCO3)CC1)Nc1ccc(F)cc1 2.27
CCCC(=O)NC(C)C(c1cccs1)N1CCN(c2ccccc2)CC1 (configuration not stated) -0.0337
C=CCn1c(COc2ccccc2)nnc1SCC(=O)NCC(=O)OCC 0.062
O=C(CCCC(=O)N(CC(=O)NC1CCCC1)Cc1ccccc1Cl)Nc1ccccn1 -1.66
COc1ccc(C(=O)Nc2ccccc2C(=O)N/N=C/c2ccc(O)c(OC)c2)cc1 0.134
O=C(NCCCN1CCOCC1)c1cc2c(s1)CCC2 0.565
COC(=O)C1(O)CC(C(C)C)=NN1C(=O)c1ccc(Cl)cc1 (configuration not stated) -0.542
COc1ccc(CCNC(=O)c2ccco2)cc1 0.807
COc1ccc(NC(=O)c2c(SC)nsc2SC)cc1 0.226
Cc1ccccc1N/N=C/c1ccc(N2CCOCC2)cc1 0.0508
COc1ccc(OCC(=O)NN2Cc3ccccc3C2=N)cc1 0.0596
CCOc1ccccc1Nc1nnc(SCc2ccc(C(=O)OC)o2)s1 -3.2
COc1ccccc1NC(=O)CSc1nnc(Cc2cccn2C)n1-c1ccc(F)cc1 -2.37
O=C(Cn1c(=O)sc2ccccc21)Nc1ccc2c(c1)OCCO2 0.666
CC(C)[C@@H]1NC(=O)c2cc([N+](=O)[O-])cc(I)c2NCCC[C@@H](C(=O)NC(CC(=O)O)C(N)=O)NC(=O)[C@H](CO)NC1=O (some centres not stated) 0.105
COC(=O)c1ccc(Sc2ccc(F)cc2)c(N)c1 -2.9
N=c1ccn(CC(=O)NC(N)=O)c2ccccc12 1.07
CC(=O)c1cnc(SCCN2C(=O)c3ccccc3C2=O)nc1C -0.173
CCOC(=O)c1cc2n(c1C)-c1ccccc1C2=O -0.985
CCOC(=O)Nc1ccccc1N1C(=O)c2ccccc2C1=O 0.477
CN(NC(=O)c1ccccc1)c1nc2ccccc2nc1C(F)(F)F -0.171
COc1ccc(C(=O)NN(C)c2nc(-c3ccccc3)cc(C)c2S(C)(=O)=O)cc1 1.17
CCc1ccccc1NC(=O)/C(=C/c1ccccc1)c1ccccc1 -4.21
O=C(/C=C/c1ccccc1)c1ccccc1O 0.49
COC(=O)c1c(-c2ccsc2)oc2ccc(-c3cc(OC)c(OC)c(OC)c3)cc12 -0.846
CCO[C@@H]1OC(C(=O)N2CCOCC2)=C[C@H](C)[C@H]1CCCO 0.155
Cc1ccc(NC(=O)N2CCSc3ccccc32)cc1 -0.746
c1ccc(COc2ccccc2CNCc2cccnc2)cc1 -0.314
CC1(C)CC(=O)C(C=NCCN2CCN(C(=S)Nc3cccc(Cl)c3)CC2)=C(O)C1 -0.563
Cc1ccc(C)c(CSc2nc(-c3ccco3)nc3c2c(=O)n(C)c(=O)n3C)c1 -0.668
COc1ccc(CNC(=O)C2CC(c3ccc(C(F)(F)F)cc3)=NO2)cc1 (configuration not stated) -2.34
O=C(C1=C[C@H](c2coc3ccccc3c2=O)C[C@H](OCc2ccc(CO)cc2)O1)N1CCN(Cc2ccccc2)CC1 -1.94
O=C1NC[C@@H](Cc2ccc(O)cc2)N(CCc2cccc(F)c2)C1=O -1.22
COCCN1C(=O)N[C@@H](c2ccccc2)C(C(=O)OC)=C1C 0.0333
CCN1C(=O)N[C@@H](c2ccccc2)C(C(=O)OC)=C1C -0.116
CCc1ccc(/C=N/NC(=O)c2ccc(OC3CCCC3)cc2)s1 -0.109
CCOC(=O)C1=C(CN2CCc3ccccc32)NC(=O)NC1c1cc(C)ccc1C (configuration not stated) 0.647
CCOC(=O)C1=C(CN2CCc3ccccc32)NC(=O)NC1c1cccc([N+](=O)[O-])c1 (configuration not stated) -1.81
O=C(c1cccs1)N1CCN(Cc2ccc3c(c2)OCO3)CC1 0.274
CC(C)N(c1ccccc1)c1ncnc(NCCC(=O)O)c1[N+](=O)[O-] 0.156
CC(C)N(C(=O)COC(=O)c1ccccc1C(=O)N1CCN(c2ccc(F)cc2)CC1)C(C)C 0.00273
COCCN1C(=O)N[C@@H](CCc2ccccc2)[C@H](C(C)=O)[C@H]1C 0.713
CC/C=C/C(=O)N1CC2(CC(c3cccc(NC(=O)CC)c3)=NO2)C[C@H]1C(N)=O (some centres not stated) 0.223
O=C(O)c1cnn2c(C(F)(F)F)cc(-c3ccccc3)nc12 1.18
C=CCSc1nnc2c(n1)-c1cccc3cccc-2c13 0.673
CCOc1c2ccc(C(=O)NCc3ccc4c(c3)OCO4)cc2nn1C 0.329
COC(=O)C1=C(C(=O)OC)[C@@H]2N(C)c3ccccc3[C@@]23C[C@@H](C(=O)OC)N(C(=O)c2ccco2)C3=N1 0.92
Cn1cc([N+](=O)[O-])c(C(=O)Nc2ccc3c(c2)OCCO3)n1 0.353
CC1(C)CC(=O)C2=C(C1)N=C1SCCC(=O)N1C2c1ccc(C(F)(F)F)cc1 (configuration not stated) -1.88
C=C1CCN([C@@H](Cc2ccccc2)C(=O)N2CCOCC2)S(=O)(=O)c2ccccc21 0.119
CCOC(=O)CSC1=C(C#N)C(c2ccco2)C(C(=O)OCc2ccccc2)=C(C)N1 (configuration not stated) -3.01
CCCCNC(=O)C(=O)c1ccccc1NC(C)=O 0.725
COc1cccc(C(=O)NNC(=O)c2ccccc2Br)c1 0.232
O=C1N[C@@H](Cc2ccccc2)C(=O)N2[C@@H]3N(S(=O)(=O)c4ccc(F)cc4)c4ccccc4[C@]3(Br)C[C@@H]12 0.27
O=C(N/N=C/c1ccc(O)c(O)c1)C1c2ccccc2Oc2ccccc21 1.05
CN1CCN(C(CNS(=O)(=O)c2cccs2)c2cccnc2)CC1 (configuration not stated) -0.131
O=C(COC(=O)c1ccc2c(c1)OCCO2)NCc1ccccc1 -0.412
O=c1c2ccccc2c(-c2ccc(F)cc2)nn1-c1ccc(C(F)(F)F)cc1 0.392
Cc1cc(C)cc(OCC(=O)NNC(=O)c2cc3ccccc3oc2=O)c1 0.0296
COc1ccccc1-c1nnc(SCC(=O)N2CC(C)CC(C)C2)o1 (configuration not stated) 0.0644
COc1ccc(CCNC(=O)C2CCN(c3nn4c(=O)cc(C)nc4s3)CC2)cc1OC 0.351
COC(=O)CCCC1=CC2=CC(=O)C(C)(OC(=O)c3cccs3)C(=O)C2=CN1c1cccc(C#N)c1 (configuration not stated) 0.181
CC(C)(C)NS(=O)(=O)CC12CCC(CC1=O)C2(C)C (configuration not stated) 0.0444
